Compounds with a hit are over-represented: about 6.7% of the library has one in this group of screens.
Pf Dd2 growth – P. falciparum Dd2 growth inhibition | SYBR Green, 72 h; hits give low values | activity change, % at 10 µM | 94,000 tested, 2.3% active | AID 1159554; in the data active = activity change below about -80%
C diff growth – inhibitors of Clostridium difficile growth. 86,000 tested, 0.25% active. growth activity, negative = inhibition, % at 16 µg/mL (by protocol). Clostridium difficile clinical isolate growth, OD600, 24 h; hits give low values;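 active = mean growth activity at or below -80% and every replicate also at or below -80%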
T cruzi growth-1 – blocks T. cruzi growth in NIH3T3 culture | T. cruzi beta-gal in NIH3T3, GalScreen luminescence, 90 h | inhibition, % at 8.34 µM | 77,000 tested, 5.9% active;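 active = mean inhibition above about 93%, with at least 55% of replicates each passing it, limit read from the data, passing the limit was not always enough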
T cruzi growth-2 – blocks T. cruzi growth in NIH3T3 host cells; T. cruzi beta-gal in NIH3T3, GalScreen luminescence, 90 h; inhibition, % at 8.35 µM; 5,600 tested, 72% active; AID 651739; shares compounds with T cruzi growth-1;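 active = mean replicate inhibition above about 95% and at least 55% of replicates individually reaching it, limit read from the data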
T cruzi growth-3 – inhibitors of T. cruzi proliferation. shares compounds with T cruzi growth-1. inhibition, % at 2.09 µM. 5,600 tested, 21% active. AID 651740. T. cruzi beta-gal in NIH3T3, GalScreen luminescence, 90 h;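 active = mean inhibition above about 95%, with at least 55% of replicates also reaching it, limit read from the data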
3T3 cytotox – NIH/3T3 (mouse) viability loss; shares compounds with T cruzi growth-1; NIH/3T3 viability, CellTiter-Glo ATP luminescence, 90 h; cytotoxicity (signal decrease), % at 8.35 µM; 5,600 tested, 14% active; AID 651742;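 active = mean signal decrease across replicates above about 35% based on untreated-well scatter, with enough replicates individually passing, limit read from the data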
NIH3T3 tox 2 – cytotoxicity in mouse NIH/3T3 fibroblasts; 5,600 tested, 56% active; shares compounds with T cruzi growth-1; NIH/3T3 viability, CellTiter-Glo ATP luminescence, 90 h; inhibition, % at 24.9 µM;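 active = mean loss of cell viability signal at or above a set limit, and enough replicates individually reaching it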
Each line names hits and unclear results; the compound was inactive in the other large screens (follow-up assays come after a bar, where shown); ! = a repeat was not active.

CC(=O)Nc1ccc2c(c1)C(=O)N(C)[C@@H]1CC[C@H](CC(=O)NCC3CC3)O[C@H]1CO2	none
C[C@@H]1CN([C@@H](C)CO)C(=O)c2cc(NC(=O)C3CCCCC3)ccc2O[C@@H]1CN(C)Cc1ccc(-c2ccccc2)cc1	T cruzi growth-1 inconclusive (no result: C diff growth) | T cruzi growth-2 104 | T cruzi growth-3 inactive | 3T3 cytotox inactive | NIH3T3 tox 2 80
C[C@@H]1CCCCO[C@H](CN(C)Cc2ccccc2)[C@H](C)CN([C@@H](C)CO)C(=O)c2cc(NC(=O)NC3CCCCC3)ccc2O1	T cruzi growth-1 inconclusive | T cruzi growth-2 100 | T cruzi growth-3 inactive | 3T3 cytotox inactive | NIH3T3 tox 2 100
COc1cccc(C#Cc2cnc3c(c2)C(=O)N([C@@H](C)CO)C[C@H](C)[C@@H](CN(C)C(=O)C2CC2)O3)c1	none (no result: C diff growth)
O=C(NCC[C@H]1CC[C@H](NC(=O)C2CCC2)[C@@H](CO)O1)c1cnccn1	none (no result: C diff growth)
C[C@@H]1CCCCO[C@@H](CN(C)Cc2ccc(Cl)c(Cl)c2)[C@H](C)CN([C@@H](C)CO)C(=O)c2cc(NS(=O)(=O)c3cccs3)ccc2O1	T cruzi growth-1 inconclusive | T cruzi growth-2 96 | T cruzi growth-3 108 | 3T3 cytotox 118 | NIH3T3 tox 2 103
CC(C)NC(=O)N(C)C[C@@H]1Oc2ncc(C#CC3CC3)cc2C(=O)N([C@H](C)CO)C[C@@H]1C	none (no result: T cruzi growth-1)
COCC(=O)N1CCCCN2[C@H](CO)[C@H](c3ccc(-c4ccc(C)cc4)cc3)[C@@H]2C1	none
C[C@H]1CN([C@@H](C)CO)C(=O)Cc2cc(NC(=O)c3ccncc3)ccc2O[C@@H]1CN(C)Cc1ccc(Oc2ccccc2)cc1	none
C/C=C/c1ccc2c(c1)O[C@@H](CN(C)C(=O)c1cccc(F)c1)[C@@H](C)CN([C@H](C)CO)S2(=O)=O	none
COc1cccc(NC(=O)N(C)C[C@H]2Oc3cc(-c4ccccc4OC)ccc3S(=O)(=O)N([C@H](C)CO)C[C@@H]2C)c1	none (no result: T cruzi growth-1)
COc1ccc2c3c([nH]c2c1)[C@H](CO)N(S(C)(=O)=O)CC31CCN(CC2CC2)CC1	none (no result: T cruzi growth-1)
CO[C@@H]1CN(C)C(=O)c2ccc(NS(=O)(=O)c3ccc(C)cc3)cc2OC[C@H](C)N(C(=O)NC(C)C)C[C@H]1C	none (no result: Pf Dd2 growth, C diff growth)
C[C@@H]1CCCCO[C@H](CN(C)Cc2ccc(C(F)(F)F)cc2)[C@@H](C)CN([C@H](C)CO)C(=O)c2cc(NS(=O)(=O)c3ccc(Cl)cc3)ccc2O1	T cruzi growth-1 111 | T cruzi growth-2 105 | T cruzi growth-3 inactive | 3T3 cytotox inactive | NIH3T3 tox 2 104
C[C@@H]1CN([C@@H](C)CO)C(=O)c2cc(NC(=O)C3CCCCC3)ccc2O[C@@H](C)CCCCO[C@H]1CN(C)C(=O)Nc1ccccc1	none
C[C@@H]1CN([C@H](C)CO)C(=O)c2cc(NS(=O)(=O)c3ccc(Cl)cc3)ccc2O[C@@H]1CN(C)Cc1ccc(C(=O)Nc2ccccc2N)cc1	T cruzi growth-1 inconclusive | T cruzi growth-2 inactive | T cruzi growth-3 inactive | 3T3 cytotox inactive | NIH3T3 tox 2 46
COc1cccc(-c2ccc([C@@H]3[C@H]4CN(C(=O)C5CC5)CC(=O)N4[C@H]3CO)cc2)c1	none (no result: T cruzi growth-1)
CC(C)C#Cc1ccc2c(c1)O[C@H](CN(C)C(=O)c1ccccn1)[C@@H](C)CN([C@H](C)CO)S2(=O)=O	none
CCC(=O)N(C)C[C@@H]1Oc2ncc(-c3ccc(F)cc3)cc2C(=O)N([C@H](C)CO)C[C@@H]1C	none
C[C@H](CO)N1C[C@H](C)[C@H](CN(C)S(=O)(=O)c2cn(C)cn2)Oc2cc(C#Cc3ccc(F)cc3)ccc2S1(=O)=O	none
C[C@@H]1CN([C@H](C)CO)S(=O)(=O)c2ccc(C#CC3CC3)cc2O[C@H]1CN(C)C(=O)C1CCC1	none
CNC[C@@H]1Oc2ccc(NC(=O)Cn3cnnn3)cc2CC(=O)N([C@@H](C)CO)C[C@@H]1C	none (no result: C diff growth, T cruzi growth-1)
CN(C)C(=O)c1ccc(-c2ccc3c(c2)[C@H]2[C@H](CCN2C(=O)C2CCOCC2)[C@@H](CO)N3C)cc1	T cruzi growth-1 101 | T cruzi growth-2 98 | T cruzi growth-3 inactive | 3T3 cytotox inactive | NIH3T3 tox 2 inactive
Cc1ccc(S(=O)(=O)N(C)C[C@H]2Oc3cc(C#CC4CCCC4)ccc3S(=O)(=O)N([C@H](C)CO)C[C@H]2C)cc1	T cruzi growth-1 125.8 | T cruzi growth-2 97.3! | T cruzi growth-3 116.6 | 3T3 cytotox inactive | NIH3T3 tox 2 37.9!
C[C@@H]1CN([C@@H](C)CO)C(=O)Cc2cc(NC(=O)Cc3ccccc3)ccc2O[C@H]1CN(C)Cc1ccccc1	none
C[C@H]1CCCCO[C@H](CN(C)S(=O)(=O)c2ccc(Cl)cc2)[C@@H](C)CN([C@@H](C)CO)C(=O)c2cc(NC(=O)Nc3ccccc3)ccc2O1	Pf Dd2 growth inconclusive (no result: C diff growth)
CO[C@@H]1CN(C)C(=O)c2ccc(NC(=O)C3CCCCC3)cc2OC[C@@H](C)N(Cc2nccs2)C[C@H]1C	none (no result: Pf Dd2 growth, C diff growth)
CC(C)CC#Cc1ccc2c(c1)O[C@@H](CN(C)C(=O)C1CCOCC1)[C@@H](C)CN([C@H](C)CO)S2(=O)=O	none
C[C@@H]1CN([C@H](C)CO)S(=O)(=O)c2ccc(C#Cc3ccncc3)cc2O[C@@H]1CN(C)C(=O)C1CC1	none (no result: C diff growth)
C[C@H](CO)N1C[C@H](C)[C@H](CN(C)Cc2ccc(F)cc2)Oc2cc(C#Cc3ccccn3)ccc2S1(=O)=O	T cruzi growth-1 123.9 | T cruzi growth-2 109.1 | T cruzi growth-3 inactive | 3T3 cytotox inactive | NIH3T3 tox 2 inactive
C[C@H]1CN([C@@H](C)CO)C(=O)c2cc(NC(=O)Nc3cccc4ccccc34)ccc2O[C@@H]1CN(C)Cc1ccc(Cl)c(Cl)c1	none
C[C@H]1CN([C@@H](C)CO)S(=O)(=O)c2ccc(-c3cccc(C#N)c3)cc2O[C@H]1CN(C)C(=O)c1ccc(F)cc1	T cruzi growth-1 103 | T cruzi growth-2 inactive | T cruzi growth-3 inactive | 3T3 cytotox inactive | NIH3T3 tox 2 78
O=S(=O)(c1ccc(F)cc1)N1CC[C@@H]2[C@H](CO)Nc3ccc(-c4ccc(F)cc4)cc3[C@@H]21	none
COc1ccc(C#Cc2cnc3c(c2)C(=O)N([C@H](C)CO)C[C@@H](C)[C@H](CN(C)C(C)=O)O3)cc1	T cruzi growth-1 inconclusive | T cruzi growth-2 inactive | T cruzi growth-3 inactive | 3T3 cytotox inactive | NIH3T3 tox 2 33.0
COc1ccc(-c2cnc3c(c2)C(=O)N([C@H](C)CO)C[C@@H](C)[C@H](CN(C)C)O3)cc1	none
OC[C@H]1[C@H](c2ccc(-c3ccc(F)cc3)cc2)[C@@H]2CN(Cc3cccnc3)CCCCN12	T cruzi growth-1 110.1 | T cruzi growth-2 114.4 | T cruzi growth-3 inactive | 3T3 cytotox inactive | NIH3T3 tox 2 102.6
C[C@@H]1CN([C@@H](C)CO)C(=O)c2cc(C#CC3CCCCC3)cnc2O[C@@H]1CN(C)S(=O)(=O)c1cccc(F)c1	none (no result: T cruzi growth-1)
